The panel holds about 79,000 compounds, 15% with a hit somewhere; the sample as a whole holds those more often. The source made the active and inactive calls. Rule as the data show it: active = growth inhibition above about 70%; inactive = the rest.
Tests used:
[1] = NCI Yeast Anticancer Drug Screen. Data for the rad52 strain (AID 147);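 also: 0% = growth of vehicle-treated control cultures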; details: S. cerevisiae rad52 mutant growth inhibition, hits give high values
How it was run: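 The repair-mutant yeast strain was incubated with compounds, then growth was read and inhibition derived relative to vehicle.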

[2] = NCI Yeast Anticancer Drug Screen. Data for the wt1 strain (AID 149);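 also: 0% = growth of vehicle-treated wt1 cultures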; details: S. cerevisiae wt1 strain (SPY 50644) growth inhibition, hits give high values
How it was run: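 Each compound is tested on wt1 yeast and the loss of growth versus vehicle gives the inhibition value.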

[3] = NCI Yeast Anticancer Drug Screen. Data for the rad50EPP+ strain (AID 151);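 also: 0% = growth of vehicle-treated control cultures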; details: S. cerevisiae rad50 mutant strain, hits give high values
How it was run: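 Vehicle-normalised growth inhibition; rad50EPP+ yeast strain, altered in DNA damage repair, compound-treated.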

[4] = NCI Yeast Anticancer Drug Screen. Data for the mgt1 strain (AID 153); details: S. cerevisiae mgt1 mutant growth inhibition, hits give high values
How it was run: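 Vehicle-normalized growth inhibition is determined in mgt1 yeast, a strain selected for a defined alteration in DNA repair or cell cycle control.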

[5] = NCI Yeast Anticancer Drug Screen. Data for the rad50 strain (AID 155);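 also: 0% = growth of vehicle-only cultures of the same strain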; details: S. cerevisiae rad50 strain growth inhibition, hits give high values
How it was run: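 Vehicle-treated cultures provide the reference for the growth inhibition reported for compound-exposed, repair-deficient yeast.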

[6] = NCI Yeast Anticancer Drug Screen. Data for the mec2-1 strain (AID 157); details: S. cerevisiae mec2-1 strain, hits give high values
How it was run: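 Mutant yeast (mec2-1) grown with compound; growth inhibition relative to vehicle control reported.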

[7] = NCI Yeast Anticancer Drug Screen. Data for the rad14 strain (AID 159);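 also: 0% = growth of vehicle-treated control cultures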; details: S. cerevisiae rad14 strain growth inhibition, hits give high values
How it was run: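 Inhibition of growth is reported for a repair-deficient yeast mutant following compound treatment, calculated relative to cultures that received vehicle.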

[8] = NCI Yeast Anticancer Drug Screen. Data for the sgs1 mgt1 strain (AID 161);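 also: 0% = growth of cultures given vehicle only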; details: S. cerevisiae sgs1 mgt1 strain, hits give high values
How it was run: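 This yeast growth screen uses a strain with defined DNA-repair lesions; compound-treated growth is compared with vehicle-treated growth.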

[9] = NCI Yeast Anticancer Drug Screen. Data for the CLN2oe strain (AID 163);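 also: 0% = growth of vehicle-only control cultures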; details: S. cerevisiae CLN2oe strain, hits give high values
How it was run: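 Compounds are applied to yeast harbouring a defined cell-cycle control change; reduced growth compared with vehicle-treated controls gives the value.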

[10] = NCI Yeast Anticancer Drug Screen. Data for the bub3 strain (AID 167); details: S. cerevisiae bub3 mutant strain, hits give high values
How it was run: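 Mutant yeast screening strain plus compound; vehicle-treated cultures serve as the 0% inhibition reference.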

[11] = NCI Yeast Anticancer Drug Screen. Data for the wt2 strain (AID 169); details: S. cerevisiae wt2 strain growth inhibition, hits give high values
How it was run: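 Against vehicle-treated controls, the growth of yeast exposed to each compound was compared, and the inhibition was recorded.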

[12] = NCI Yeast Anticancer Drug Screen. Data for the mlh1 strain (AID 171);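 also: 0% = growth of vehicle-treated control cultures of the same strain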; details: S. cerevisiae mlh1 strain growth inhibition, hits give high values
How it was run: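 Measured: yeast growth. Reference: vehicle-treated controls. Organism: strain with a defined alteration affecting DNA damage repair or cell cycle control, treated with compound.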

[13] = NCI Yeast Anticancer Drug Screen. Data for the mlh1 rad18 strain (AID 175); details: S. cerevisiae mlh1 rad18 strain growth inhibition, hits give high values
How it was run: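 Genetically defined yeast (DNA repair-deficient) exposed to compounds; growth inhibition determined relative to vehicle.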

[14] = NCI Yeast Anticancer Drug Screen. Data for the rad18 strain (AID 177); details: S. cerevisiae rad18 mutant growth inhibition, hits give high values
How it was run: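 Vehicle-treated cultures served as the baseline for scoring compound-induced growth inhibition in DNA-repair-mutant yeast.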

[15] = at 5.0 µM (retest, dose inferred, filed as 0.5)
[16] = at 50.0 µM (retest, dose inferred, filed as 5.0)

Measured: growth inhibition

CCC(C)COC(=O)c1ccc(N=Cc2ccc(C=Nc3ccc(C(=O)OCC(C)CC)cc3)cc2)cc1 (stereo not given)
inactive: [1]; at 1.2 µM -2% | [1]; at 3.7 µM -3% | [1]; at 11.0 µM 6% | [1]; at 33.0 µM 4% | [1]; at 100.0 µM 13% | [2]; at 1.2 µM -1% | [2]; at 3.7 µM -4% | [2]; at 11.0 µM -2% | [2]; at 33.0 µM -1% | [2]; at 100.0 µM 3% | [3]; at 1.2 µM 5% | [3]; at 3.7 µM 5% | [3]; at 11.0 µM 16% | [3]; at 33.0 µM 32% | [3]; at 100.0 µM 49% | [4]; at 1.2 µM 1% | [4]; at 3.7 µM 1% | [4]; at 11.0 µM -4% | [4]; at 33.0 µM -6% | [4]; at 100.0 µM 6% | [5]; at 1.2 µM -2% | [5]; at 3.7 µM -9% | [5]; at 11.0 µM -2% | [5]; at 33.0 µM 3% | [5]; at 50.0 µM 28.8% | [5]; at 100.0 µM 21% | [6]; at 1.2 µM -3% | [6]; at 3.7 µM -2% | [6]; [15] 13% | [6]; at 11.0 µM 3% | [6]; at 33.0 µM 4% | [6]; [16] 13% | [6]; at 50.0 µM 49.6% | [6]; at 100.0 µM 8% | [7]; at 1.2 µM -1% | [7]; at 3.7 µM 1% | [7]; at 11.0 µM 4% | [7]; at 33.0 µM 2% | [7]; at 100.0 µM 11% | [9]; at 1.2 µM 0% | [9]; at 3.7 µM 0% | [9]; at 11.0 µM 6% | [9]; at 33.0 µM -1% | [9]; at 100.0 µM 0% | [10]; at 1.2 µM 7% | [10]; at 3.7 µM 3% | [10]; [15] 3% | [10]; at 11.0 µM 6% | [10]; at 33.0 µM 10% | [10]; [16] 3% | [10]; at 50.0 µM 62.1% | [10]; at 100.0 µM 10% | [11]; at 1.2 µM 0% | [11]; at 3.7 µM -2% | [11]; at 11.0 µM 0% | [11]; at 33.0 µM 2% | [11]; at 100.0 µM 5% | [12]; at 1.2 µM 0% | [12]; at 3.7 µM 3% | [12]; at 11.0 µM 2% | [12]; at 33.0 µM 10% | [12]; at 100.0 µM 19% | [13]; [15] 50% | [13]; [16] 50% | [13]; at 50.0 µM 57.1% | [14]; at 1.2 µM -1% | [14]; at 3.7 µM -3% | [14]; at 11.0 µM 3% | [14]; at 33.0 µM 13% | [14]; at 100.0 µM 22%
active: [5]; [15] 96% | [5]; [16] 96% | [8]; [15] 98% | [8]; [16] 98% | [8]; at 50.0 µM 70.3%

Source: PubChem BioAssay (NCI)
